According to paper doi:10.1101/2025.02.07.636106:

Molecular target: Histone deacetylase 2 (UniProt Q92769)
Assay: cross-link between two proteins; affinity purification or IP with mass spectrometry; cross-linking mass spectrometry

Sequence of Histone deacetylase 2 (Q92769 whole entry): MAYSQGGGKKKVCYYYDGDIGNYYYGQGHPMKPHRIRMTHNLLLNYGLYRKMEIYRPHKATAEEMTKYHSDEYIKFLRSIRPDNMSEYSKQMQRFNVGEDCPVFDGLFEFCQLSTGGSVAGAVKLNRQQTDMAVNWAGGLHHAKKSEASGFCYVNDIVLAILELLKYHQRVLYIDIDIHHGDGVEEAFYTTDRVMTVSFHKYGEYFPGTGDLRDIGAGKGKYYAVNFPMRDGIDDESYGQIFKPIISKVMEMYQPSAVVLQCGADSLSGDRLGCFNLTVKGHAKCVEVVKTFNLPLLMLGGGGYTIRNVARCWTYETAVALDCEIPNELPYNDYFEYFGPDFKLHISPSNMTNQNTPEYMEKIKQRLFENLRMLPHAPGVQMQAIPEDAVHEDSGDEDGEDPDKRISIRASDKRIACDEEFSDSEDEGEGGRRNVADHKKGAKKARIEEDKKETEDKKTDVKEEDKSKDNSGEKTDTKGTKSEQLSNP

Listed as a hit, yes:
Methyl-CpG-binding domain protein 3, O95983
Transcriptional repressor p66-beta, Q8WXI9
ATP-dependent chromatin remodeler CHD4, Q14839
Histone-binding protein RBBP7, Q16576
